The text below walks through data of the supplement of paper PMC7366291.

Counter-ions that a name gives are not always drawn. ± gives the standard deviation or the standard deviation of the averaged measurements.

Holding throughout (conditions): 25 µM; exposure: 24-48 hpf
Assay [1] deals with Danio rerio Tg(wt1b:EGFP) embryo, pronephros. The assay can be described thus: glomerular separation, fold change vs DMSO control; higher = glomeruli further apart (abnormal). In outline:
(§1)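 Features are reported as fold changes against the mean of same-day DMSO-treated embryos. Before that, values more than 2 SD away from the feature mean were excluded. The embryos, dechorionated Tg(wt1b:EGFP) zebrafish, had been exposed from 24 to 48 hpf at 28.5°C to 25 μM compound in 0.5% DMSO in HEPES-buffered E3 with 0.003% PTU, and distances and angles came from 16 manually set points on maximum projections of dorsal pronephros images in Fiji.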

Assay [2] has the same test system. The assay can be described thus: glomerular width (mean of left and right), fold change vs DMSO control; higher = wider glomerulus. In outline:
as §1

Assay [3] shares this test system. Kind of assay: fraction of imaged embryos annotated as normal kidney; higher = less nephrotoxic; extreme values may be limits of the assay. In outline: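 Zebrafish embryos carrying Tg(wt1b:EGFP) were dechorionated and exposed to 25 μM compound (0.5% DMSO) between 24 and 48 hpf at 28.5°C. Their pronephroi were imaged by widefield fluorescence, and each embryo was classed by hand from maximum projections. The measure is the fraction of embryos per treatment falling in the normal-kidney category.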

Assay [4] has the same test system. The assay can be described thus: pronephric angle neck segment to proximal convoluted tubule (mean of left and right), fold change vs DMSO control; higher = larger pronephric angle. The essentials:
as §1

In the case of `COCC(=O)Nc1c(I)c(C(=O)NCC(O)CO)c(I)c(C(=O)N(C)CC(O)CO)c1I` (stereo not given) [Iopromide], the glomerular separation in assay [1] came out at 0.857 ± 0.4. Moreover, the glomerular width in assay [2] was 1.02 ± 0.041. Also, in assay [3], the “fraction of imaged embryos annotated as normal kidney” value (“fraction of imaged embryos annotated” for short) was 0.917. The “pronephric angle neck segment” value in assay [4] turned out to be 0.97 ± 0.023.
In the case of `NCCc1c[nH]cn1` [Histamine dihydrochloride], the glomerular separation in assay [1] was found to be 1.1 ± 0.25. In assay [2], this compound came in with a glomerular width of 0.9518 ± 0.0028. Moreover, in assay [3], the “fraction of imaged embryos annotated” value came out at 0.833. Further, in assay [4], the “pronephric angle neck segment” value stood at 1.03 ± 0.03.
Taken in the same sequence, the figures for `CC(=O)[C@H]1CC[C@H]2[C@@H]3CCC4=CC(=O)CC[C@]4(C)[C@H]3CC[C@]12C` [Progesterone] were 3.48 ± 3.4, 0.873 ± 0.086, 0.364 and 1.2 ± 0.12.
The corresponding values for `Nc1ccn([C@@H]2O[C@H](CO)[C@@H](O)[C@@H]2O)c(=O)n1` [Cytarabine] are 0.773 ± 0.16, 1.06 ± 0.016, 0.917 and 0.998 ± 0.015.
Taken in the same sequence, the figures for `CN1CCN(CCCN2c3ccccc3Sc3ccc(C(F)(F)F)cc32)CC1` [Trifluoperazine dihydrochloride] were 1.22 ± 0.54, 0.953 ± 0.015, 0.833 and 0.9555 ± 0.0078.
In assay [1], `CCN1CC(CCN2CCOCC2)C(c2ccccc2)(c2ccccc2)C1=O` (stereo not given) [Doxapram hydrochloride] registered a glomerular separation of 0.953 ± 0.32. The glomerular width in assay [2] was determined as 0.981 ± 0.0026. Further, in assay [3], the “fraction of imaged embryos annotated” value stood at 0.833. The “pronephric angle neck segment” value in assay [4] came to 0.9542 ± 0.0079.
For `O=P(O)(O)C(O)(Cc1cccnc1)P(=O)(O)O` [Risedronic acid monohydrate], the glomerular separation in assay [1] was 0.755 ± 0.35. This compound also had a glomerular width in assay [2] of 1.04 ± 0.032. The “fraction of imaged embryos annotated” value in assay [3] is 0.833. Further, the “pronephric angle neck segment” value in assay [4] turned out to be 0.975 ± 0.027.
The corresponding values for `C=C1C(=O)O[C@H]2[C@H]1CC/C(C)=C/CC[C@@]1(C)O[C@@H]21` [Parthenolide] are 2.81 ± 1.2, 0.8373 ± 0.0079, 0.364 and 1.4 ± 0.038.
Taken in the same sequence, the figures for `COc1c(N2CCNC(C)C2)c(F)cc2c(=O)c(C(=O)O)cn(C3CC3)c12` (stereo not given) [Gatifloxacin] were 0.71 ± 0.24, 1.02 ± 0.054, 0.917 and 1 ± 0.04.
The corresponding values for `Clc1ccccc1CN1CCc2sccc2C1` [Ticlopidine hydrochloride] are 1.13 ± 0.49, 1.09 ± 0.048, 0.833 and 1.008 ± 0.0084.
As for `O=C1OC(CN2CCOCC2)CN1/N=C/c1ccc([N+](=O)[O-])o1` (stereo not given) [Furaltadone hydrochloride], in assay [1], the glomerular separation was 0.859 ± 0.33. This compound showed a glomerular width in assay [2] of 1.1 ± 0.021. The “fraction of imaged embryos annotated” value in assay [3] is 0.75. Moreover, in assay [4], the “pronephric angle neck segment” value was found to be 0.995 ± 0.015.
`CC(CN(C)C)CN1c2ccccc2Sc2ccccc21` (stereo not given) [Trimeprazine tartrate] registered a glomerular separation in assay [1] of 0.739 ± 0.27. In assay [2], this compound gave a glomerular width of 0.9878 ± 0.0068. Further, in assay [3], the “fraction of imaged embryos annotated” value was 0.833. Besides, the “pronephric angle neck segment” value in assay [4] amounted to 1.01 ± 0.0053.
The corresponding values for `OCC(O)CN1CCN(c2ccccc2)CC1` (racemic) [Dropropizine (R,S)] are 0.917 ± 0.28, 1.002 ± 0.0079, 0.75 and 1.03 ± 0.038.
The compound `CCCCC(=O)O[C@H]1CC[C@H]2[C@@H]3CCc4cc(O)ccc4[C@H]3CC[C@]12C` [Estradiol Valerate] gave a glomerular separation in assay [1] of 1.02 ± 0.37. Further, the glomerular width in assay [2] was determined as 0.925 ± 0.016. Also, in assay [3], the “fraction of imaged embryos annotated” value is 0.583. In addition, in assay [4], the “pronephric angle neck segment” value is 1.134 ± 0.0028.
The corresponding values for `CN(C)CCC=C1c2ccccc2COc2ccccc21` [Doxepin hydrochloride] are 0.925 ± 0.22, 0.99 ± 0.035, 0.917 and 1.01 ± 0.076.
The corresponding values for `COc1ncnc(NS(=O)(=O)c2ccc(N)cc2)c1OC` [Sulfadoxine] are 0.694 ± 0.18, 0.997 ± 0.062, 0.833 and 1.02 ± 0.066.
In assay [1], `CCOC(=O)NNc1nncc2ccccc12` [Todralazine hydrochloride] showed a glomerular separation of 0.937 ± 0.25. This compound also gave a glomerular width in assay [2] of 0.993 ± 0.06. Also, the “fraction of imaged embryos annotated” value in assay [3] is 0.917. Further, in assay [4], the “pronephric angle neck segment” value turned out to be 0.963 ± 0.031.
The corresponding values for `C[C@@H]1C[C@H]2[C@@H]3C[C@H](F)C4=CC(=O)C=C[C@]4(C)[C@@]3(F)[C@@H](O)C[C@]2(C)[C@@]1(O)C(=O)COC(=O)C(C)(C)C` [Flumethasone pivalate] are 1.2 ± 0.37, 1.04 ± 0.015, 0.25 and 0.989 ± 0.0085.
The corresponding values for `CC1CS(=O)(=O)CCN1/N=C/c1ccc([N+](=O)[O-])o1` (stereo not given) [Nifurtimox] are 0.837 ± 0.36, 0.986 ± 0.038, 0.917 and 0.938 ± 0.045.
As to `O=C(NCC(O)CO)c1c(I)c(C(=O)NCC(O)CO)c(I)c(N(CCO)C(=O)CO)c1I` (stereo not given) [Ioversol], the glomerular separation in assay [1] was found to be 0.777 ± 0.33. The compound also displayed a glomerular width in assay [2] of 1.07 ± 0.063. The “fraction of imaged embryos annotated” value in assay [3] was 0.833. The “pronephric angle neck segment” value in assay [4] was 0.9813 ± 0.0048.
The corresponding values for `OCCOCCN1CCN(C2=Nc3ccccc3Sc3ccccc32)CC1` [Quetiapine hemifumarate] are 0.872 ± 0.15, 1.07 ± 0.066, 0.917 and 0.98617 ± 0.00072.
The corresponding values for `Cc1c(F)c(N2CCNC(C)C2)cc2c1c(=O)c(C(=O)O)cn2C1CC1` (stereo not given) [Grepafloxacin] are 0.897 ± 0.35, 1.033 ± 0.0021, 0.75 and 0.985 ± 0.013.
The corresponding values for `O=C(Nc1cccc2c(=O)cc(-c3nnn[nH]3)oc12)c1ccc(OCCCCc2ccccc2)cc1` [Pranlukast] are 1.04 ± 0.37, 1.01 ± 0.019, 0.833 and 1.01 ± 0.041.
`COc1ccccc1OCCNCC(O)COc1cccc2[nH]c3ccccc3c12` (stereo not given) [Carvedilol] showed a glomerular separation in assay [1] of 1.02 ± 0.41. In addition, the glomerular width in assay [2] came to 1.048 ± 0.0037. Besides, the “fraction of imaged embryos annotated” value in assay [3] came out at 0.8. Besides, the “pronephric angle neck segment” value in assay [4] stood at 0.958 ± 0.019.
The corresponding values for `NC[C@H]1O[C@H](O[C@H]2[C@H](O[C@@H]3O[C@H](CO)[C@@H](O)[C@H]3O)[C@@H](O)[C@H](N)C[C@@H]2N)[C@H](N)[C@@H](O)[C@@H]1O` [Ribostamycin sulfate salt] are 0.722 ± 0.22, 1.08 ± 0.019, 0.833 and 1.06 ± 0.061.
Take `CCC1(c2ccccc2)NC(=O)N(C)C1=O` (stereo not given) [Mephenytoin]: in assay [1], the glomerular separation was determined as 1.13 ± 0.4. The glomerular width in assay [2] was 0.9232 ± 0.0066. For the same compound, the “fraction of imaged embryos annotated” value in assay [3] came out at 0.75. Further, the “pronephric angle neck segment” value in assay [4] turned out to be 1.0068 ± 0.00059.
As for `CCN(CC)CCNc1ccc(CO)c2sc3ccccc3c(=O)c12` [Hycanthone], the glomerular separation in assay [1] was determined as 1.12 ± 0.27. This compound had a glomerular width in assay [2] of 0.968 ± 0.052. The “fraction of imaged embryos annotated” value in assay [3] was 0.833. The “pronephric angle neck segment” value in assay [4] came to 0.977 ± 0.059.
Taken in the same sequence, the figures for `Cc1cn[nH]c1` [Fomepizole] were 0.953 ± 0.37, 1.0458 ± 0.00026, 0.917 and 1.01 ± 0.018.
The corresponding values for `Cc1onc(-c2ccccc2Cl)c1C(=O)N[C@@H]1C(=O)N2[C@@H]1SC(C)(C)[C@@H]2C(=O)O` [Cloxacillin sodium salt] are 1.06 ± 0.42, 1.172 ± 0.0081, 0.833 and 1 ± 0.035.
Taken in the same sequence, the figures for `CC(=O)OCC(=O)[C@@]12OC3(CCCC3)O[C@@H]1C[C@H]1[C@@H]3CCC4=CC(=O)C=C[C@]4(C)[C@@]3(F)[C@@H](O)C[C@@]12C` [Amcinonide] were 1.06 ± 0.48, 1.22 ± 0.14, 0.417 and 1.01 ± 0.019.
